# Results: PubChem BioAssay
# Test: JC-1 mitochondrial signal, unstimulated HepG2 cells – cell-based, JC-1 fluorescence, 24 h, 100 nL compound, profiling panel (AID 1167); also: test concentration not given here
# Details: HepG2 mitochondrial potential, higher = more signal
row,SMILES,z-score
1,C=C(CCCC)/C(=C/C[C@H](OC(C)=O)c1cccc(OCCO)c1)c1cnc2ccccc2c1,1.86
2,O=C(NC1CC1)[C@@H]1c2ccccc2C(=O)N(CC23CC4CC(CC(C4)C2)C3)[C@H]1c1ccc(CO)cc1,1.49
3,C=CC[C@@]12N=C(c3ccc(OCCCO)cc3)O[C@@H]1c1ccccc1N(CCC)C2=O,1.07
4,C=CCOC(=O)[C@@H]1[C@H]2C(=O)O[C@H](c3ccccc3)[C@H](c3ccccc3)N2[C@H](c2ccc(OCCOC(=O)[C@H]3C[C@H]4C(=O)NCC(=O)N4[C@H]3c3cccc(OCCO)c3)cc2)[C@@]12C(=O)Nc1ccc(I)cc12,-1.05
5,COC(=O)C(CC#Cc1ccc2c(c1)[C@]1(C(=O)N2)[C@H](C(=O)N2CCc3cc(OC)c(OC)cc3C2)[C@H]2C(=O)O[C@H](c3ccccc3)[C@H](c3ccccc3)N2[C@@H]1c1ccccc1OCCO)C(=O)OC,-0.0236
6,C=CCOC(=O)[C@@H]1[C@H]2C(=O)O[C@H](c3ccccc3)[C@H](c3ccccc3)N2[C@H](c2ccc(OCCOC(=O)[C@H]3C[C@H]4C(=O)N[C@@H](CCCCN(C)C)C(=O)N4[C@H]3c3ccc(O)cc3)cc2)[C@@]12C(=O)Nc1ccc(I)cc12,0.309
7,COc1ccc([Si](C)(C)[C@@H]2[C@@H](CC(=O)N3CCC[C@H]3CO)O[C@]3(C(=O)N(Cc4ccc(N5CCOC5=O)cc4)c4ccccc43)[C@H]2C)cc1,0.391
8,CC1CC/C=C\[C@H]2OC34C=CCN(c5ccc6ccccc6c5)C(=O)[C@H]3N(C(C)CO)C(=O)[C@@H]4C2C(=O)O1 (stereo partly drawn),0.333
